Compound activity deposited in PubChem by National Center for Advancing Translational Sciences (NCATS).
Shown are actives, neighbours in structure and some others; about 7.3% of the full set was active somewhere.
FMDV inh: antivirals against foot and mouth disease virus. Potency, µM (titrated, usually from 57.9 µM), for inactives: at the top dose activity change, negative = inhibition, usual class: inhibitors. 1.2% of 410,000 active. FMDV antiviral cell-based qHTS; calls by dose curve; tested in HEK293T cells; note: read-out not given here; potency is the fitted concentration of half-maximal effect; nearly all actives have a fitted effect of over 45% in size
HCV inh: HCV inhibition; Huh7.5.1 HCVcc-Cre infection, luciferase reporter, 44 h; Potency, µM (doses to about 41.8 µM), without a hit: at the highest dose activity change, negative = inhibition, most hits filed as inhibitors; 3.4% of 340,000 active; note: potency is the fitted concentration of half-maximal effect
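Whole-lifecycle infectious HCVcc-Cre system; cells 1,000/well, compound then virus (~0.5 moi) added 4 h after plating, 44 h culture. Luciferase read 15 sec following 15 min substrate incubation, room temp.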
HCMV inh: human cytomegalovirus inhibition. activity change, negative = inhibition, % at 57.5 µM. 4.5% of 410,000 active. HFF cells, HCMV-luciferase reporter, 72 h; stronger effect = lower value; in the data active = activity change below about -60%; inconclusive = no clear call, values can overlap the other calls; inactive = above about -39%
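After 16 h attachment at 37C, HFF cells received test compound and HCMV-luciferase (1 PFU/cell); reporter luminescence read 72 h later, data normalized against buffer-only and known inhibitor Salinomycin.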
AmpC inh no detg: blocks E. coli AmpC beta-lactamase in detergent-free assay; Potency, µM (top dose mostly 57.1 µM), for the others: at the highest dose activity change, negative = inhibition, most hits filed as inhibitors; 0.52% of 330,000 active; AmpC nitrocefin hydrolysis, absorbance 480 nm, 0.0001% Triton; AID 485341; P00811;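 note: potency is the fitted concentration of half-maximal effect; plate controls were no compound for no effect and no enzyme for full effect; nearly all actives have a fitted effect of over 20% in size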
Target sequence (P00811 whole entry, looked up): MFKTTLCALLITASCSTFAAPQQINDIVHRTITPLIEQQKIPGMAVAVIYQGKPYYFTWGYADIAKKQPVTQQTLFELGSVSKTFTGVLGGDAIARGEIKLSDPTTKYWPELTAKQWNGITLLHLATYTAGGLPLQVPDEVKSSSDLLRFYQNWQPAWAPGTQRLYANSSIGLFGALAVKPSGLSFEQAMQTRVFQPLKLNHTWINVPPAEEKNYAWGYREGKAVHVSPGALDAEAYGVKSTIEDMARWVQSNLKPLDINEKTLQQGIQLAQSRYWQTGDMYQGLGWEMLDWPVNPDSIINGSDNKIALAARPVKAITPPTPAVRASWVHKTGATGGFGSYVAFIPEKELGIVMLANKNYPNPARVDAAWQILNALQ
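20 mM phosphate pH 7.0 + 0.01% (detergent screen) or 0.0001% Triton X-100; 5.3 nM AmpC reagent; cpd preinc 15 min RT; nitrocefin (800 uM stock) to start; A480 q20 s × 4 min; Activity was normalised to no-enzyme and no-compound control wells.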
AmpC inh detg: inhibitors of E. coli AmpC beta-lactamase with detergent. P00811. AmpC hydrolysis of nitrocefin, absorbance 480 nm, 0.01% Triton. Potency, µM (series often up to 114 µM), inactives show at the top dose activity change, negative = inhibition, usual class: inhibitors. 0.041% of 370,000 active;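 note: potency is the fitted concentration of half-maximal effect; 0% = no-compound wells and -100% = no-enzyme wells; nearly all actives have a fitted effect of over 25% in size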
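20 mM phosphate pH 7.0 + 0.01% (detergent screen) or 0.0001% Triton X-100; 5.3 nM AmpC reagent; cpd preinc 15 min RT; nitrocefin (800 uM stock) to start; A480 q20 s × 4 min; Activity was normalised to no-enzyme and no-compound control wells.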
Numbers without * were called inactive; ? = inconclusive; nt = no result given. Unless noted, calls come from the whole dose curve; as a rule, active = well fitted curve in the direction sought with a large enough effect; inconclusive = small, poorly fitted or top-dose-only effect, or another doubt; inactive = no such curve, though single readings can be large; an effect the other way counts as inactive or inconclusive. Unless noted, % is set by controls: 0 for no effect and ±100 for the full control effect.

SMILES	FMDV inh	HCV inh	HCMV inh	AmpC inh no detg	AmpC inh detg
CCc1ccc(Nc2sc(C(=O)c3ccccc3)c(N)c2S(C)(=O)=O)cc1	-21.1%	nt	-9.1	nt	16.2%
Cc1sc2ncnc(NCc3cccs3)c2c1C	14.1µM*	10µM*	-91.9*	-15.8%	-18.0%
COc1cccc(NC(=O)CN(C)C(=O)c2cccc(S(=O)(=O)N3c4ccccc4CC3C)c2)c1 (centres undefined)	9.7%	?	5.8	20.3%	-8.1%
CCOC(=O)C(Cc1ccccc1)(Nc1ccc(OC)cc1)C(O)c1ccc([N+](=O)[O-])cc1 (centres undefined)	nt	nt	-3.0	nt	nt
C=C1C(=O)C=C[C@]2(C)C[C@@H]3OC(=O)[C@](C)(O)[C@H]3C[C@@H]12	28.2µM*	?	-98.0*	-5.9%	2.2%
Cc1ccc(O)c(-c2[nH]ncc2C(=O)c2ccc(Br)cc2)c1	-17.4%	2.1%	44.7	5.01µM*	-0.7%
N#Cc1ccc(NC(=O)CSc2nc3[nH]c(=O)cc(O)c3s2)cc1	-12.3%	25.3%	-91.7*	-42.4%	5.6%
COC(=O)c1ccc(NC(=O)Nc2ccc(F)c(Cl)c2)cc1	-48.0%	11.2µM*	34.6	-27.1%	-1.3%
COc1ccccc1CNc1ncnc2c1cnn2-c1ccc(C)cc1	-6.1%	nt	-28.3	nt	-3.1%
O=C1CC(c2ccccc2)CC(O)=C1C=NCc1ccccc1Cl (centres undefined)	nt	-24.4%	-81.1*	-23.6%	-0.9%
COc1cc(C2c3cc4c(cc3OC(NCc3ccccc3)C2C)OCO4)cc(OC)c1OC (centres undefined)	-17.7%	-8.7%	-79.9*	nt	nt
Cc1cc(-c2ccccc2)n(-c2cc(N/N=C/c3ccccc3O)ncn2)n1	?	?	-96.2*	?	-20.7%
CC(C(c1ccc2c(c1)OCO2)c1c(N)n(C)c(=O)n(C)c1=O)[N+](=O)[O-] (centres undefined)	-15.0%	-3.4%	-62.8*	nt	nt
Cc1ccc(C(=O)N2CCN(Cc3ccc4c(c3)OCO4)CC2)c(Cl)c1	?	11.2µM*	-31.2	37.4%	?
Cc1nc2scc(-c3ccc(Cl)cc3)c2c(=O)n1N	-17.5%	0.4%	?	-18.3%	0.3%
Clc1ccc(-n2nnnc2-c2cnc(-c3ccncc3)nc2-c2cccs2)cc1	-1.8%	22.4µM*	-62.1*	7.1%	-6.8%
CCN1CCCC1CNC(=O)CN1C(=O)COc2ccc(C)cc21 (centres undefined)	-25.9%	4.7%	61.0	25.1µM*	7.0%
Cc1ccc(-c2csc(Nc3ccccn3)n2)cc1	-62.3%	-25.5%	-8.4	-45.9%	-7.3%
CCc1ccc(NC(=O)NNC(=O)c2ccc3ccccc3c2O)cc1	13.6%	5.6%	-82.3*	-38.5%	-9.9%
Cc1ccc(CCNC(=O)C2CCC(=O)N(CC3CCCCC3)C2)cc1 (centres undefined)	-7.5%	14.4%	5.8	122.8%	-2.2%
CC(C)CCNC(=O)c1ccc(Cn2c(SCC(=O)NC(C)C)nc3ccccc3c2=O)cc1	-19.7%	nt	7.3	nt	24.5%
N#Cc1cc2c(nc1SCC(=O)Nc1ccc(Cl)cc1)C1CCN2CC1	-15.9%	2.82µM*	-90.8*	16.3%	?
CCCC(=O)c1ccc(OC(=O)c2c(-c3ccccc3Cl)noc2C)cc1	0.0%	nt	-20.1	nt	-5.1%
O=C(Cn1cc(C(=O)C(F)(F)F)c2ccccc21)Nc1ccccc1F	-8.2%	1.6%	-4.6	-41.1%	-0.4%
C#CCN(C[C@H]1[C@H](OC(=O)NCCCCCC)[C@H](OC(=O)NCCCCCC)CN(C(=O)OC(C)C)N1C(=O)OC(C)C)S(=O)(=O)c1ccc(C)cc1	nt	nt	-5.9	nt	nt
CC1CC(C)CN(S(=O)(=O)N2CCCC(C(=O)NCCc3ccccc3)C2)C1 (centres undefined)	-14.3%	3.5%	0.0	22.2%	2.9%
O=C(Nc1ccc(Br)c2ccccc12)c1ccc2ccccc2c1O	?	?	-100.1*	-34.0%	-4.4%
Cc1ccc(NC(=O)Cn2c(=O)n(CCc3ccccc3)c(=O)c3sc4ccccc4c32)cc1C	9.5%	nt	15.2	nt	-6.1%
COc1ccc(Nc2cc(C(=O)N3CCc4ccccc4C3)c3ccccc3n2)c(OC)c1	-12.7%	10µM*	-23.0	25.1%	-9.2%
